Source: PubChem (University of Kansas High Throughput Screening Laboratory)
Pf apPOL block: Pf-apPOL DNA polymerase inhibition. 0.25% of 210,000 active. AID 1794808. Recombinant Pf-apPOL, molecular beacon fluorescence, 1.5 h. inhibition, % at 10 µM
mHTT-CaM PPI inh: mHTT-calmodulin interaction abrogation; P42858; AlphaScreen His-mHTT/GST-CaM binding, luminescence; inhibition, % at 15 µM; 3.6% of 190,000 active; AID 1671202
Of the large screens only hits and unclear results are named; the others gave an inactive call; ! = not confirmed by another sample. Shown are actives, neighbours in structure and some others; about 3.5% of the full set was active somewhere. Rule as the data show it: active = inhibition above about 50%; inactive = the rest.

Cc1ccc(CN2C(=O)c3ccccc3C2C(=O)NC2CCC(C)CC2)cc1 (centres undefined)	none
CC1=NOC(=O)/C1=C/c1ccc(-c2ccc3c(c2)COC3=O)o1	none
COc1cccc(-c2nc3cc(NC(=O)c4cccnc4)ccc3o2)c1	none
Cc1ccc(F)cc1NC(=O)C1CCc2sc(C(=O)N3CCCC3)cc2C1 (centres undefined)	none
Cc1ccc(CCC(N)=O)o1	none
CCCC(=O)Oc1cc(C)[nH]c(=O)c1[N+](=O)[O-]	none
CC(=O)Nc1ccc(S(=O)(=O)NCCSCc2ccc(Cl)c(Cl)c2)cc1	mHTT-CaM PPI inh 90.1
CCOCCCNC(=O)CN1C(=O)/C(=C/c2ccc(C(F)(F)F)cc2)Sc2ccccc21	none
Cc1[nH]nc2nc(SCC(=O)N3CCCC3)n(-c3cccc(Cl)c3)c(=N)c12	none
O=c1c([N+](=O)[O-])c(Cl)c2ccccc2n1-c1ccccc1	mHTT-CaM PPI inh 100
C1=C(c2ccc3c(c2)c2c4n3CCNC4CCC2)CCC1 (centres undefined)	mHTT-CaM PPI inh 55
CS(=O)(=O)Nc1ccc(Cl)cc1Cl	none (no result: Pf apPOL block)
COc1ccc(CCN2C(=O)CSC2c2ccc(Cl)c(Cl)c2)cc1OC (centres undefined)	mHTT-CaM PPI inh 100
Cc1cc(C)nc(NC(=O)C(O)(c2ccccc2)c2ccccc2)c1	none
O=C1C(Nc2cccc(I)c2)=C(N2CCCCC2)C(=O)c2ccccc21	mHTT-CaM PPI inh 92
CC1(C)CC(=O)C2=C(C1)OC(N)=C(C#N)C2c1ccc(F)cc1 (centres undefined)	none
CN(CC(=O)NCc1ccco1)S(=O)(=O)c1ccc2[nH]c3c(c2c1)CCCC3	none
Cc1c(C)n(CC(O)CN2CCN(Cc3ccccc3)CC2)c2ccccc12 (centres undefined)	none
COc1cccc(NC(=O)Cn2cc(-c3ccccc3)oc2=O)c1	none
Cc1ccccc1NC(=O)Cc1nc(-c2ccccc2)n[nH]1	none
CC(/C=C1\SC(=S)N(CC(=O)O)C1=O)=C\c1ccccc1	none (no result: mHTT-CaM PPI inh)
O=C(CCC(=O)N1CC2CCCN2c2ccccc21)NCc1ccc2c(c1)OCO2 (centres undefined)	none
Cc1ccc(/C=C2\Sc3ccccc3N(CC(=O)NCc3ccccn3)C2=O)cc1	mHTT-CaM PPI inh 80
Cc1ccc(C)c(NCC(O)Cn2c(C)c(C)c3ccccc32)c1 (centres undefined)	mHTT-CaM PPI inh 95
CCNc1cc(N2CCCC(CCC(=O)NCc3cccc(Cl)c3)C2)ncn1 (centres undefined)	none
O=C(c1ccccc1Cl)N1CC2CN(S(=O)(=O)c3cccc(F)c3)CC(C1)O2	none
OC(c1ccccn1)C1CCN(Cc2ccc(F)cc2)CC1 (centres undefined)	none
O=C1/C(=C/c2cccnc2)CC/C1=C\c1cccnc1	none
CCCC(=O)N1CCCC(c2ccnc(Nc3cccc(F)c3)n2)C1 (centres undefined)	mHTT-CaM PPI inh 62.0
CNc1nccc(N2CCC(CC(=O)NCCN3CCC(C)CC3)CC2)n1	none
CS(=O)(=O)N=C(N)c1ccncc1	none (no result: mHTT-CaM PPI inh)
Cn1ccc2c(N3CCOCC3)cc3c(c21)C1CCC3C1 (centres undefined)	none
O=C(c1cc(C(F)(F)F)cc(C(F)(F)F)c1)c1ccccc1C(=O)N1CCOCC1	none (no result: mHTT-CaM PPI inh)
Cc1cccc(C2CC(c3ccc(Cl)cc3)Nc3nc(N)nn32)c1 (centres undefined)	mHTT-CaM PPI inh 56
O=C(CSc1nc(-c2ccccc2)cc(-c2ccccc2)n1)N=C1NC(=O)CS1	mHTT-CaM PPI inh 61
Cc1ccnc(NC(c2cccc(C)n2)c2ccc3cccnc3c2O)c1 (centres undefined)	mHTT-CaM PPI inh 87.0
Cc1nnc(N2C(=O)C(O)=C(C(=O)c3ccco3)C2c2ccc(Cl)cc2)s1 (centres undefined)	mHTT-CaM PPI inh 78
O=C(NCc1ccc(F)cc1Cl)C1CCCN(c2nccc3sccc23)C1 (centres undefined)	none
Cc1cccc(-n2nc(C)c3sc(N4CCCN(C(=O)C5CCCCC5)CC4)nc32)c1	mHTT-CaM PPI inh 68
CCOc1ccc(S(=O)(=O)Nc2cnc3ccccc3c2)cc1	none
Cc1ccc2nc(/C(C#N)=C/c3ccc(-c4cc([N+](=O)[O-])ccc4O)o3)[nH]c2c1	mHTT-CaM PPI inh 56
O=C(c1ccc(F)cc1)N1CCCC(c2ccnc(Nc3cccc(F)c3)n2)C1 (centres undefined)	mHTT-CaM PPI inh 80.9
Cc1nc2c(ccc3[nH]c(C)nc32)[nH]1	none (no result: Pf apPOL block)
CC(C)NC(=O)N1CCCC(c2cccc(C(=O)NCc3ccc(C(F)(F)F)cc3)c2)C1 (centres undefined)	none
Cn1ccc2c(N3CCCCCCC3)cc3c(c21)C1CCC3O1 (centres undefined)	mHTT-CaM PPI inh 71
CC(C)[C@H]1COCCS(=O)(=O)N1Cc1ccccc1-c1cccc2c1oc1ccccc12	mHTT-CaM PPI inh 53.1
C#CCOc1ccc(/C=N\n2cnnc2N/N=C/c2ccc(OCC#C)c(OC)c2)cc1OC	mHTT-CaM PPI inh active (no result: Pf apPOL block)
O=C(CCNS(=O)(=O)c1ccc(Br)s1)NC1CCCCC1	none
Cc1ccc(NC(=O)c2cc3c(s2)CN(C2CCCC2)C3)c(C)c1	none
Cc1ccc(NC(=O)c2cnc(-c3ccc(C)cc3)nc2-c2ccncc2)cc1	none
N#C/C(=C\c1ccc(O)c(O)c1)c1nc(-c2ccc3c(c2)OCO3)cs1	mHTT-CaM PPI inh 98
Cc1ccc(S(=O)(=O)N=C(N)Nc2nc(C)c3ccccc3n2)cc1	none
COc1ccc(OC)c(C2C3=C(CC(C)(C)CC3=O)Nc3ccc4ncccc4c32)c1 (centres undefined)	mHTT-CaM PPI inh 52
COc1ccc(C2=NN(C(=O)c3ccccc3Cl)C(c3cccc([N+](=O)[O-])c3)C2)cc1 (centres undefined)	none
N=Nc1[nH]c(N)c2ccccc12	mHTT-CaM PPI inh 94
COc1ccc(-n2nc3c(c2NC(=O)/C=C/c2ccc(OC)c(OC)c2)CS(=O)(=O)C3)cc1	none
O=C(Nc1c[nH]c2ccccc12)N1CCN(c2cccc(C(F)(F)F)c2)CC1	mHTT-CaM PPI inh 59
C=CCSc1nc2c(c(-c3ccc(C)o3)c1C#N)CCCC2	none
CC1=C(C(=O)Nc2cccc(C(F)(F)F)c2)C(c2ccncc2)C2=C(CCCC2=O)N1 (centres undefined)	none
CCOC(=O)N1CCN(C(=O)c2ccc3nc(-c4ccco4)c(-c4ccco4)nc3c2)CC1	none
CC(C)c1ccc(N2CCN(CC(=O)Nc3nccs3)C2=O)cc1	none
Cc1ccc(/C=c2\sc3n(c2=O)C(N)=C(C#N)C(c2ccc(C)o2)C=3C#N)o1 (centres undefined)	mHTT-CaM PPI inh 59
CC1CCCCN1C(=O)c1ccccc1N1CCC(NC(=O)c2cccs2)CC1 (centres undefined)	none
O=C(O)C1CC=CCC1C(=O)Nc1nc2ccccc2s1 (centres undefined)	none
O=C(O)c1cccc(N2N=C(C(F)(F)F)/C(=C/c3ccc(-c4ccccc4[N+](=O)[O-])o3)C2=O)c1	none
CCC1=NN(C(=O)c2ccccc2)C(O)(c2ccc(Br)cc2)C1 (centres undefined)	none
Cc1ccc(-c2csc(=Nc3ccc(F)cc3)n2CCO)cc1	mHTT-CaM PPI inh 63
O=C(Nc1ccc2ncnc(N3CCCCC3)c2c1)c1ccccc1F	mHTT-CaM PPI inh 55
CN(CC(=O)N1CCOCC1)S(=O)(=O)c1ccc(Cl)cc1	none
COCCN1C(=O)Cc2ccccc2C1C(=O)NCc1ccccc1Cl (centres undefined)	none
O=C(Nc1cccc(C(F)(F)F)c1)c1ccc(Cl)cc1Cl	none
Cc1ccc(C)c(-c2coc(-c3ccc(N)cc3)n2)c1	mHTT-CaM PPI inh 53
Cc1ccc(-n2cnc3cc(C(=O)NC4CCCC4)ccc32)c(C)c1	none
COCc1[nH]nc2c1C(c1cccs1)C(C#N)=C(N)O2 (centres undefined)	none (no result: Pf apPOL block)
